Our source for the Potency and outcome values is PubChem BioAssay (NCATS).

Molecules are shown by their SMILES. Records with an inconclusive call do not appear. Where a call stands in place of a potency, no number is given. Active and inactive are the calls of the source. Calls come from the whole dose curve; as a rule, active = well fitted curve in the direction sought with a large enough effect; inconclusive = small, poorly fitted or top-dose-only effect, or another doubt; inactive = no such curve, though single readings can be large; an effect the other way counts as inactive or inconclusive.

The first experiment in a line: Cytotoxicity counterscreen for NFkB agonists and antagonists (AID 624476).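 Note: cells exposed to compound for 48 hours.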 Note: potency is the fitted concentration of half-maximal effect. The following applies: NFkB reporter cell line viability counterscreen; series mostly up to 46.1 µM. A general note: A counterscreen serves to expose hits that act by an unwanted route or on another target.
With `CS(=O)c1ccc(-c2nc(-c3ccc(F)cc3)c(-c3ccncc3)[nH]2)cc1` (configuration not stated), the Potency result was “inactive”.
Consider `COc1cc(N2CCC(N3CCN(C)CC3)CC2)ccc1Nc1ncc(Cl)c(Nc2ccccc2S(=O)(=O)C(C)C)n1`, for which the Potency is 2090 nM (active).
Still for that read-out and setting: the same measure for `OC[C@H]1O[C@@H](n2cnc3c2NC=NC[C@@H]3O)C[C@H]1O`: “inactive”; for `CN(C)Cc1ccc(-c2nc3cccc4c3n2CCNC4=O)cc1`: “inactive”.
The same measure, in the same setting: then `CO[C@@H](C(=O)N1Cc2[nH]nc(NC(=O)c3ccc(N4CCN(C)CC4)cc3)c2C1)c1ccccc1`, with “inactive”.
The same measure, in the same setting: then `CC(C)(C)COc1ccc(-n2cc(C(=O)O)cn2)cc1C#N`, with “inactive”.
Consider `CC(=O)Nc1ccc([C@H](C)C(=O)Nc2ncc(C(C)C)s2)cc1`, for which the Potency was 935 nM (active).
Regarding `Cc1nc(N)sc1-c1ccnc(Nc2ccc(N3CCOCC3)cc2)n1`, the Potency result is “inactive”.
On the same count and under the same terms, then `COc1cc(Nc2ncc(F)c(Nc3ccc4c(n3)NC(=O)C(C)(C)O4)n2)cc(OC)c1OC`, with 13200 nM (active); and `CC(=O)N(C)C1(c2ccccc2)CCN(CCC[C@]2(c3ccc(Cl)c(Cl)c3)CCCN(C(=O)c3ccccc3)C2)CC1`, with 23500 nM (active); and `CC(C)[C@H](CO)Nc1nc(Nc2ccc(C(=O)O)c(Cl)c2)c2ncn(C(C)C)c2n1`, with “inactive”.
Still for that read-out and setting: then `O=C1C(Cl)=C(NCCN2CCOCC2)C(=O)c2ncccc21`, with 2350 nM (active); and `CC(C)(C)c1cc(C(=O)O)c(NC(=O)Nc2ccc3[nH]ncc3c2)s1`, with “inactive”.
`O=c1cc(N2CCOCC2)oc2c(-c3cccc4c3sc3ccccc34)cccc12`: the Potency was 18700 nM (active).
Same read-out and setting: then `O=C(O)CCC1CCC(c2cc(F)ccc2F)(S(=O)(=O)c2ccc(Cl)cc2)CC1` (configuration not stated), with “inactive”.
On the same count and under the same terms, then `O=C(N[C@@H](c1ccccc1)[C@@H]1CCCCN1)c1cccc(C(F)(F)F)c1Cl`, with “inactive”.
On the same count and under the same terms, the same measure for `CN(C)C1CCN(C(=O)c2ccc(NC(=O)Nc3nc(N4CCOCC4)nc(N4CCOCC4)n3)cc2)CC1`: 74.3 nM (active).
For the compound `CC(C)(C)C(=O)Oc1ccc2c(c1)nc(NC(=O)c1cccc([N+](=O)[O-])c1)n2CCCO`, the Potency result was “inactive”.

A further experiment is described as follows: qHTS Assay for Identification of Small Molecule Agonists for NFkB Signaling Pathway. (AID 624478).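 Note: compounds tested together with TNF alpha at its EC50 of 10 pM.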 Particulars: NFkB pathway reporter cell assay, agonist mode, cells co-stimulated with 10 pM TNF alpha; series mostly up to 46.1 µM. In a few lines: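 Assay medium contained 0.5% FBS and 10 mM HEPES pH 7.3. Compounds were added together with TNF alpha (10 pM final), incubated 5 h at 37 C, and the beta-lactamase signal was measured fluorometrically.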
In general terms: In qHTS, concentration-response curves come from the screen itself.
Take `CN1CCN(CCOc2cc(OC3CCOCC3)c3c(Nc4c(Cl)ccc5c4OCO5)ncnc3c2)CC1`: the compound was called inactive.
Same read-out and setting: then `COc1ccc(C2CC(c3ccccc3)=NN2c2ccc(S(N)(=O)=O)cc2)cc1` (configuration not stated), with “inactive”.
With `CS(=O)c1ccc(-c2nc(-c3ccc(F)cc3)c(-c3ccncc3)[nH]2)cc1` (configuration not stated), the call was inactive.
On the same count and under the same terms, the same measure for `COc1cc(N2CCC(N3CCN(C)CC3)CC2)ccc1Nc1ncc(Cl)c(Nc2ccccc2S(=O)(=O)C(C)C)n1`: “inactive”; for `OC[C@H]1O[C@@H](n2cnc3c2NC=NC[C@@H]3O)C[C@H]1O`: “inactive”; for `CN(C)Cc1ccc(-c2nc3cccc4c3n2CCNC4=O)cc1`: “inactive”.
Same read-out and setting: then `Cc1ccc(F)c(NC(=O)Nc2ccc(-c3cccc4[nH]nc(N)c34)cc2)c1`, with “inactive”.
On to `CO[C@@H](C(=O)N1Cc2[nH]nc(NC(=O)c3ccc(N4CCN(C)CC4)cc3)c2C1)c1ccccc1`, for which the compound was classed as inactive.
Consider `CC(C)(C)COc1ccc(-n2cc(C(=O)O)cn2)cc1C#N`, for which the compound was called inactive.
The same measure, in the same setting: the same measure for `CC(=O)Nc1ccc([C@H](C)C(=O)Nc2ncc(C(C)C)s2)cc1`: “inactive”; for `Cc1nc(N)sc1-c1ccnc(Nc2ccc(N3CCOCC3)cc2)n1`: “inactive”.
Same read-out and setting: then `COc1cc(Nc2ncc(F)c(Nc3ccc4c(n3)NC(=O)C(C)(C)O4)n2)cc(OC)c1OC`, with “inactive”.
Still for that read-out and setting: the same measure for `CCOC(CN1C(=O)[C@](CC(=O)Nc2ccc(C)cc2)(NC(=O)Nc2ccc(C)cc2)c2ccccc21)OCC`: “inactive”; for `CC(=O)N(C)C1(c2ccccc2)CCN(CCC[C@]2(c3ccc(Cl)c(Cl)c3)CCCN(C(=O)c3ccccc3)C2)CC1`: “inactive”; for `CCOc1ccc(Nc2nc(-c3c(C)nc4ccccn34)cs2)cc1`: “inactive”.
Consider `CC(C)[C@H](CO)Nc1nc(Nc2ccc(C(=O)O)c(Cl)c2)c2ncn(C(C)C)c2n1`, for which the compound was classed as inactive.
Still for that read-out and setting: the same measure for `O=C1C(Cl)=C(NCCN2CCOCC2)C(=O)c2ncccc21`: “inactive”.
On the same count and under the same terms, then `CC(C)(C)c1cc(C(=O)O)c(NC(=O)Nc2ccc3[nH]ncc3c2)s1`, with “inactive”.
In the case of `Clc1ccc(-c2nc3sccn3c2C=NOCc2ccc(Cl)c(Cl)c2)cc1`, the result was inactive.
For `COc1cc2ncnc(-n3nc(-c4ccccn4)nc3N)c2cc1OC`, the result was inactive.
Regarding `CO[C@H]1C[C@@H]2CC[C@@H](C)[C@@](O)(O2)C(=O)C(=O)N2CCCC[C@@H]2C(=O)O[C@H]([C@H](C)C[C@@H]2CC[C@H](OCCO)[C@H](OC)C2)CC(=O)[C@H](C)C=C(C)[C@@H](O)[C@@H](OC)C(=O)[C@H](C)C[C@H](C)C=CC=CC=C1C`, the compound was classed as inactive.
`O=c1cc(N2CCOCC2)oc2c(-c3cccc4c3sc3ccccc34)cccc12`: the result was inactive.
Same read-out and setting: the same measure for `O=C(O)CCC1CCC(c2cc(F)ccc2F)(S(=O)(=O)c2ccc(Cl)cc2)CC1` (configuration not stated): “inactive”; for `CO[C@H]1C=CC=C(C)C(=O)NC2=CC(=O)C(NCCN(C)C)=C(C[C@@H](C)C[C@H](OC)[C@@H](O)[C@@H](C)C=C(C)[C@@H]1OC(N)=O)C2=O`: “inactive”; for `O=C(N[C@@H](c1ccccc1)[C@@H]1CCCCN1)c1cccc(C(F)(F)F)c1Cl`: “inactive”.
As to `O=c1cc(CN2CCOCC2)occ1OCCCCCSc1ccnc2cc(C(F)(F)F)ccc12`, the result was inactive.
Turning to `CN(C)C1CCN(C(=O)c2ccc(NC(=O)Nc3nc(N4CCOCC4)nc(N4CCOCC4)n3)cc2)CC1`, the outcome was inactive.
Still for that read-out and setting: the same measure for `CC(C)(C)C(=O)Oc1ccc2c(c1)nc(NC(=O)c1cccc([N+](=O)[O-])c1)n2CCCO`: “inactive”; for `O=C(Nc1ccccc1-c1cn2c(CN3CCNCC3)csc2n1)c1cnc2ccccc2n1`: “inactive”.
